In PubChem BioAssay (EPA / NIEHS):
Inconclusive results are not listed. Some structures have more than one record in an assay (separate samples or runs), and their calls can disagree. Calls of active or inactive are those of the source. How the source made its calls: active means hit-call score of the fitted dose curve at least 0.9, where 1 is the maximum; inconclusive means response in the unintended direction; inactive means score below 0.9.

What follows are molecules tested against Cellular tumor antigen p53 (Homo sapiens) (UniProt P04637) (assay: TOX21_p53_BLA_p3_ratio: Tox21 HCT-116 p53 Agonism Beta-lactamase Assay, Ratio, Phase 3 (AID 2283596)).
Cellular tumor antigen p53 (Homo sapiens), sequence (P04637 whole entry, looked up, the tested form may be a part): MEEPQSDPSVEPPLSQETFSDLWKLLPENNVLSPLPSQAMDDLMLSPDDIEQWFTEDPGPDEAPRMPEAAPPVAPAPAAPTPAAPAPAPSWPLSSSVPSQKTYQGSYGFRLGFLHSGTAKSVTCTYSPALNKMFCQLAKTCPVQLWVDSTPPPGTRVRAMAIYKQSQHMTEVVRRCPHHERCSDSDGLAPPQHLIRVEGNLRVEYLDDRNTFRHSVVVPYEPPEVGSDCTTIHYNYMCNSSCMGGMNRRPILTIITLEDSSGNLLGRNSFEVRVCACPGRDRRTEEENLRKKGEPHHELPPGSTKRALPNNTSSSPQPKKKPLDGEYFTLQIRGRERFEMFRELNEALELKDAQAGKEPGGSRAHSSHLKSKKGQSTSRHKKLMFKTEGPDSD
Source text: TOX21_p53_BLA_p3 is a cell-based, single-readout assay that uses HCT116, a human intestinal cell line, […] in a 1536-well plate.TOX21_p53_BLA_p3_ratio is an assay readout measuring reporter gene via receptor activity and designed using inducible reporter (beta lactamase induction) detected with GAL4 b-lactamase reporter gene. The signal is derived from the ratio of cleaved (ch2) to uncleaved (ch1) reporter gene substrate used as the measure of target activity.Data from the assay component TOX21_p53_BLA_p3_ratio was analyzed into 1 assay endpoint. This assay endpoint, TOX21_p53_BLA_p3_ratio, was analyzed in the positive analysis fitting direction relative to DMSO as the negative control and baseline of activity. Using a type of inducible reporter, gain-of-signal activity can be used to understand changes in the reporter gene as they relate to the gene TP53. Furthermore, this assay endpoint can be referred to as a primary readout, because this assay has produced multiple assay endpoints where this ratio serves a reporter gene function to understand target activity. To generalize the intended target to other relatable targets, this assay endpoint is annotated to the DNA binding intended target family, where the subfamily is tumor suppressor.
Thawing Method: Place 14 mL of pre-warmed thaw medium into a 15 mL of conical tub. Remove the vial of cells to be thawed from liquid nitrogen and thaw rapidly by placing at 37C in a water bath with gentle agitation for 1-2 minutes. Decontaminate the vial by wiping with 70% ethanol before opening in a biological safety cabinet. Transfer the vial contents drop-wise into 14 mL of thaw medium in a sterile 15-mL conical tub. Centrifuge cells at 900 rpm for 4 minutes and resuspend in thaw medium. Transfer contents to the T75 tissue culture flask containing Thaw Medium and place flask in a humidified 37C/5% CO2 incubator. Switch to growth medium at first passage.Propagation Method: Aspirate medium, rinse once in DPBS, add 0.25% Trypsin/EDTA and swirl to coat the cell evenly. Add an equal volume of Growth Medium to inactivate Trypsin after 2-3 minutes incubation at 37C. Centrifuge cells at 900 rpm for 4 minutes and resuspend in growth medium. Cell should be passage or fed at least twice a week.Assay Protocol: Harvest cells from culture in growth medium and resuspend in assay medium. 2.2 Dispense 4000 cells/5 uL/well into 1536-well black/clear bottom plates using a Multidrop dispenser. After the cells were incubated at 37C for 5 hours, 23 nL of compounds dissolved in DMSO were transferred to the assay plate by a PinTool resulting in a 217-fold dilution. Incubate the plates for 16 hours at 37C, 5% CO2. Add 1 uL of 6X LiveBLAzer FRET B/G (CCF4-AM) Substrate Mixture to each well using a BioRAPTR dispenser and incubate the plates at room temperature for 2 hours. Measure fluorescence intensity at 460 and 530 nm emission and 405 nm excitation by an Envision detector. Data is expressed as the ratio of 460nm/530nm emissions. Add 4 uL of Cell-titer Glo to each well using BioRAPTR and incubate the plates at room temperature for 2 hours. Measure fluorescence intensity by a VewLux plate reader.
For `C[Si]1(C)O[Si](C)(C)O[Si](C)(C)O1`, the outcome was “inactive”.
In the case of `CCCCCCC(CO)CCCC` (stereo not given), the outcome is reported as “inactive”.
For `C1=CC2C3C=CC(C3)C2C1` (stereo not given), the outcome was “inactive”.
With `c1ccc2[nH]cnc2c1` the outcome was “inactive”.
`CN1C(=O)c2ccccc2C1=O` was tested, and the outcome was “inactive”.
For `CCOC(=O)[C@@H](C)Oc1ccc(Oc2nc3ccc(Cl)cc3o2)cc1`, the outcome was “inactive”.
In the case of `OC[C@H]1O[C@@H](Oc2ccc(O)cc2)[C@H](O)[C@@H](O)[C@@H]1O`, the outcome is reported as “inactive”.
With `O=C1CCCC=CCCCCCCCCCC1` the outcome was “inactive”.
In the case of `OCCCCC(O)CO` (stereo not given), the outcome is reported as “inactive”.
With `CC(C)OCCO` the outcome was “inactive”.
With `CCCC(=O)c1ccccc1` the outcome was “inactive”.
With `COc1ccc(N=Nc2cc(C)c(N=Nc3ccc(S(=O)(=O)O)cc3)cc2OC)cc1` the outcome was “inactive”.
With `CCCC(=O)C(CC)Sc1ccoc1C` (stereo not given) the outcome was “inactive”.
`O=CCc1ccccc1` was tested, and the outcome was “inactive”.
For `OCc1cccc(Oc2ccccc2)c1`, the outcome was “inactive”.
For `CS(=O)(=O)OCCCCOS(C)(=O)=O`, the outcome was “inactive”.
In the case of `CC(CN=Cc1ccccc1O)N=Cc1ccccc1O` (stereo not given), the outcome is reported as “inactive”.
In the case of `CN(C)C(=O)Nc1ccc(Oc2ccc(Cl)cc2)cc1`, the outcome is reported as “inactive”.
`COc1ccc(CCN2CCC(Nc3nc4ccccc4n3Cc3ccc(F)cc3)CC2)cc1` was tested, and the AC50 was 37.5 µM (active).
`COc1ccccc1[N+](=O)[O-]` was tested, and the outcome was “inactive”.
For `CCC1(c2ccccc2)C(=O)NCNC1=O`, the outcome was “inactive”.
For `CCCN(CCC)S(=O)(=O)c1ccc(C(=O)O)cc1`, the outcome was “inactive”.
In the case of `CCN(CC)C(=O)N(CC)CC`, the outcome is reported as “inactive”.
For `C=CC(=O)OCCCC`, the outcome was “inactive”.
In the case of `CCc1cc(C(C)(C)C)c(O)c(C(C)(C)C)c1`, the outcome is reported as “inactive”.
In the case of `O=C(CS)OCCOC(=O)CS`, the AC50 is reported as 39.3 µM (active).
In the case of `Cc1cc(C)nc(NS(=O)(=O)c2ccc(N)cc2)n1`, the outcome is reported as “inactive”.
For `CC1CC(O)CC(C)(C)C1` (stereo not given), the outcome was “inactive”.
`CCCCCCCCCCCCN1CCCCCC1=O` was tested, and the outcome was “inactive”.
In the case of `C#CC(C)N(C)C(=O)Nc1ccc(Cl)cc1` (stereo not given), the outcome is reported as “inactive”.
For `CC(C)(C)CC(C)(C)c1ccc(OCCOCC[N+](C)(C)Cc2ccccc2)cc1`, the outcome was “inactive” and the AC50 was 61 µM (active).
With `N#Cc1ccc(CC(=O)c2cccc(C(F)(F)F)c2)cc1` the outcome was “inactive”.
`Cc1cc(=O)oc2cc(N(C)C)ccc12` was tested, and the AC50 was 50.6 µM (active).
In the case of `C[Si](C)(C)O[Si](C)(C)C`, the outcome is reported as “inactive”.
In the case of `CC1C2CC(CC2C2CCCC(O)C2)C1(C)C` (stereo not given), the outcome is reported as “inactive”.
For `Cc1cc(S(=O)(=O)O)ccc1N=Nc1c(O)ccc2ccccc12`, the outcome was “inactive”.
`CCCCCC(=O)CC` was tested, and the outcome was “inactive”.
With `CC1(C)O[C@@H]2C[C@H]3[C@@H]4CCC5=CC(=O)C=C[C@]5(C)[C@@]4(F)[C@@H](O)C[C@]3(C)[C@]2(C(=O)CO)O1` the outcome was “inactive”.
With `Nc1ccn([C@H]2CS[C@@H](CO)O2)c(=O)n1` the outcome was “inactive”.
